# Out of some 69,000 compounds screened, about 8,600 (12%) showed an effect of 50% or more. This is one part of a sample in which strong results are shown more often than they occur.
# Tested on: Plasmodium berghei
# Test: Screen against P. berghei liver stage (PbLuc), transformed with Luciferase, at 10uM
# Assay type: functional, HepG2
# Settings: tested at 10 uM
row,SMILES,INHIBITION [%]
1,Fc1ccc(CNC2CCN(CCc3ccncc3)CC2)cc1F,21.5
2,Cc1cnc(NC2CCc3c(ccc(=O)n3CC3CC3)C2)nc1 (stereo not drawn),81.5
3,CC[C@H](Cn1ncc2ccccc2c1=O)NC(=O)c1cnc(C)cn1,1.62
4,CC(C)(C)c1nnc2n1C(C(=O)N1CCCC1)CC2 (stereo not drawn),21.7
5,O=C(c1ccc(C2CCCN2C(=O)c2cscn2)s1)N1CCSCC1 (stereo not drawn),-30.6
6,Cc1nn(C)c(C)c1CNC(=O)c1cc(NC(=O)C2CC2)n(C)n1,31.35
7,CCc1nnc(CN2CC(n3cccn3)C2)o1,-110
8,COc1ccc(CC(=O)N2CCC3(CC2)CCN(CC(C)C)C3=O)cc1,35.8
9,CC(C)CN1CCN(S(=O)(=O)c2cn(C)cn2)Cc2cccnc21,48.7
10,O=C(C1CCCN(Cc2cccc(F)c2)C1)N1CCc2sccc2C1 (stereo not drawn),14.1
11,CCC[C@H]1CN(S(=O)(=O)N(C)Cc2ccccc2)C[C@@H]1N,77.5
12,O=C(c1ccccn1)N1C[C@H]2CC[C@@H](C1)N(C(=O)CCc1ccsc1)C2,-16.5
13,Cc1noc(C)c1CSC1CCCN(c2cnn(C)c2)C1=O (stereo not drawn),-41.9
14,CCc1cc(O)nc(C2CCCN2C(=O)c2cc(CC)on2)n1 (stereo not drawn),51.5
15,CN(C)Cc1cc(C2CCCCN2S(=O)(=O)Cc2ccccc2)nn1C (stereo not drawn),8.12
16,O=C(c1ncccn1)N1C[C@@H]2CN(Cc3cccnc3)CCO[C@@H]2C1,-1.26
17,CNC(=O)c1sccc1N(C)S(=O)(=O)c1ccc(Cl)cc1,84.7
18,N#Cc1c(N)nc2c(c1-c1c[nH]nc1C1CCCCC1)COCC2,11.5
19,O=C(c1cccc(N2CCCC2=O)c1)N1CCCC(n2cccn2)C1 (stereo not drawn),-21.35
20,O=C(Cc1ccc(F)cc1F)NCC(=O)Nc1ccccn1,45
21,CCOc1ccc(C(=O)N2CCCC2Cn2cc(C)cn2)cn1 (stereo not drawn),28.55
22,Cc1nc(C)n(CC2CCCN(CC(=O)Nc3nnc(C)s3)C2)n1 (stereo not drawn),33.25
23,CCc1nc(C2CCCN2Cc2noc(Cc3ccccc3)n2)no1 (stereo not drawn),72.8
24,CC(C)CS(=O)(=O)N1CCC2(CN(c3ccsc3)C(=O)CN2C)C1 (stereo not drawn),23.6
25,CN(Cc1cnc(C(C)(C)C)nc1)Cc1nc2ccc(F)cc2[nH]1,-0.18
26,Cc1csc(N2CCN(C(=O)c3cc(C4CC4)[nH]n3)CC2)n1,12
27,c1cncc(COC[C@H]2CC[C@H]3[C@H](CCN3Cc3nccs3)O2)c1,39.2

row,SMILES,INHIBITION [%]
1,COc1ccccc1C1CC(=O)Nc2c1c(=O)[nH]n2C1CCCC1 (stereo not drawn),11.7
2,CC1CN(CCc2ccccn2)CCN1c1ccc2nncn2n1 (stereo not drawn),15.6
3,COc1cn(-c2ccccc2)nc1C(=O)NCCN1CCCC(C)C1 (stereo not drawn),22.3
4,COc1ccc(-n2nc(C3CC3)nc2CCn2cnnn2)cc1,52.5
5,CN(C)C(=O)CN1CCC2(COCc3cnc(-c4cccnc4)nc32)C1 (stereo not drawn),69.3
6,COCCN1CCN(C(=O)NC2CC2)Cc2ccc(C)nc21,60.1
7,CCOCC(=O)NC1(c2nc(C)cs2)CCCC1,25.2
8,Cc1cc(=O)n2ncnc2n1CC(O)c1ccccc1F (stereo not drawn),33
9,CN(CC(O)C1CC1)C(=O)Nc1cc(F)cc(Br)c1 (stereo not drawn),-54.5
10,CCN1CC2(CCC1=O)CCN(Cc1cccc(OC(F)F)c1)CC2,-9.39
11,O=C(Nc1ccc(-n2cccn2)cc1)N1CCC(O)C1 (stereo not drawn),42.3
12,COc1ccccc1CNc1c(O)c(=O)c1=O,21.7
13,Cc1ccc(C(=O)Nc2ccccc2N2CCCC2)n1C,21.2
14,Cc1ccccc1CC(=O)N1CCOCC1c1c(C)n[nH]c1C (stereo not drawn),41.65
15,CCC(CC)C(=O)NCc1c(C)nn(C)c1N1CCCN(C)CC1,24.6
16,O=S1(=O)CCC(N(Cc2nc3ccccc3o2)Cc2cccs2)C1 (stereo not drawn),-32.5
17,Cc1ccc(C2CN(C(=O)c3ccn(C)c(=O)c3)CCO2)nc1 (stereo not drawn),44.8
18,Cc1ccc(CN2C[C@@H]3C[C@H](C(=O)NCc4cccnc4)[C@H](C2)O3)o1,39.3
19,Cc1cccc(CN(Cc2ccccn2)S(=O)(=O)N(C)C(C)C)c1,-12.4
20,Cc1ccc(NC2CCN(C(=O)c3cccc4cccnc34)CC2)nn1,11.9
21,CNc1nccc(-c2cn(C)nc2C)n1,29.4
22,O=C(C1CCOCC1)N1CCc2ncc(CN3CCCC3)n2CC1,29.9
23,NC(=O)C1CCN(c2nc3nccc(-c4ccccn4)c3c(=O)[nH]2)CC1,2.37
24,COc1cc(C)sc1C(=O)NCCNc1ccccc1,43.1
25,CNC(=O)C1CCC(NC(=O)c2cc(C3CC3)n(C(C)(C)C)n2)CC1 (stereo not drawn),15.4
26,COc1ccccc1CNc1ccc2nncn2n1,-33.8

# Reference: ChEMBL document CHEMBL4513216, “Probing the Open Global Health Chemical Diversity Library for Multistage-Active Starting Points for Next-Generation Antimalarials” (ACS Infect Dis, 2020)
